Assay [1] concerns P. berghei liver stage (PbLuc). Set-up: species or system HepG2-A16-CD81; P. berghei luciferase sporozoite infection of hepatocytes, liver stage luminescence. The following applies: inhibitor; for PbLuc primary screen (10uM): inhibition % (n=1): 48 h.
For assay [2], the system named is HepG2-A16-CD81 hepatocytes. The arrangement: Uninfected hepatocyte viability, CellTiter-Glo luminescence. As to conditions: cytotoxicity primary screen, inhibitor.

As to `CN(CCCc1ccccc1)C(=O)CCC1=NC(=C2N=CN=N2)NO1` [DDD01062165], in assay [1], the “PbLuc primary screen (10uM): inhibition % (n=1)” value worked out at 22% and the “PbLuc primary screen (2uM): inhibition % (n=1)” value was -4.851%. The “HepG2 toxicity primary screen (10uM): inhibition % (n=1)” value in assay [2] is listed as -44.845%.

Regarding `Cc1nc(=O)cc(CCNC(=O)CC[C@@H]2CCCN3CCCC[C@H]23)[nH]1` [DDD01256003], in assay [1], the “PbLuc primary screen (10uM): inhibition % (n=1)” value is given as 44.8% and the “PbLuc primary screen (2uM): inhibition % (n=1)” value is 42.6913%. In addition, the “HepG2 toxicity primary screen (10uM): inhibition % (n=1)” value in assay [2] came to 0.956%.

As to `CCc1c(C)nn2c(=O)cc(C3CCN(C(=O)c4ccn(C)n4)C3)[nH]c12` (stereo not drawn) [DDD01056907], in assay [1], the “PbLuc primary screen (10uM): inhibition % (n=1)” value amounted to 3.623% and the “PbLuc primary screen (2uM): inhibition % (n=1)” value was -25.98%. In addition, in assay [2], the “HepG2 toxicity primary screen (10uM): inhibition % (n=1)” value is 7.915%.

With `Cc1ccc(S(=O)(=O)Cc2noc([C@@H]3C[C@@H](O)CN3C(C)C)n2)cc1` [DDD01025534], in assay [1], the “PbLuc primary screen (10uM): inhibition % (n=1)” value came to 44.5% and the “PbLuc primary screen (2uM): inhibition % (n=1)” value is 0.1961%. In addition, the “HepG2 toxicity primary screen (10uM): inhibition % (n=1)” value in assay [2] came to 0.317%.

Turning to `CSc1cccc(NC(=O)Nc2c(O)c3ccccc3oc2=O)c1` [DDD01037688], in assay [1], the “PbLuc primary screen (10uM): inhibition % (n=1)” value was 1.86% and the “PbLuc primary screen (2uM): inhibition % (n=1)” value is listed as 28.0462%. Further, in assay [2], the “HepG2 toxicity primary screen (10uM): inhibition % (n=1)” value stood at 4.45%.

Regarding `CCn1[nH]cc2nc(-c3ccc(OC)c(COC)c3)nc1-2` [DDD01253750], in assay [1], the “PbLuc primary screen (10uM): inhibition % (n=1)” value was -45.8% and the “PbLuc primary screen (2uM): inhibition % (n=1)” value amounted to 0.5819%. In assay [2], the “HepG2 toxicity primary screen (10uM): inhibition % (n=1)” value amounted to 6.34%.

For the compound `COc1cc(OC)c(-c2nc3c(C4CC4)[nH]n(C)c-3n2)cc1OC` [DDD01244474], in assay [1], the “PbLuc primary screen (10uM): inhibition % (n=1)” value is 41.8% and the “PbLuc primary screen (2uM): inhibition % (n=1)” value is on record as -47.16%. In addition, the “HepG2 toxicity primary screen (10uM): inhibition % (n=1)” value in assay [2] is -5.02%.

Regarding `COc1cccc(Cn2nc(C)c3c(NC(=O)C(C)OC)[nH]nc32)c1` (stereo not drawn) [DDD01063202], in assay [1], the “PbLuc primary screen (10uM): inhibition % (n=1)” value came to 39.7% and the “PbLuc primary screen (2uM): inhibition % (n=1)” value is recorded as -10.78%. Also, the “HepG2 toxicity primary screen (10uM): inhibition % (n=1)” value in assay [2] is -2.03%.

Turning to `Cc1[nH]c2cc(C3CCN(Cc4cccc(F)c4F)C3)nn2c(=O)c1C` (stereo not drawn) [DDD01270135], in assay [1], the “PbLuc primary screen (10uM): inhibition % (n=1)” value is 90.4% and the “PbLuc primary screen (2uM): inhibition % (n=1)” value worked out at 18.8%. For the same compound, the “HepG2 toxicity primary screen (10uM): inhibition % (n=1)” value in assay [2] was found to be 0.333%.

Consider `CCc1cc(=O)n2nc(C3CCN(C(=O)c4ccccn4)CC3)cc2[nH]1` [DDD01057364], for which, in assay [1], the “PbLuc primary screen (10uM): inhibition % (n=1)” value is recorded as -2.695% and the “PbLuc primary screen (2uM): inhibition % (n=1)” value is 26.22%. Further, in assay [2], the “HepG2 toxicity primary screen (10uM): inhibition % (n=1)” value was 2.29%.

Regarding `Cc1nnsc1C(=O)N1CCCCC1c1cc2[nH]c(C)c(C)c(=O)n2n1` (stereo not drawn) [DDD01059036], in assay [1], the “PbLuc primary screen (10uM): inhibition % (n=1)” value was determined as 19.3% and the “PbLuc primary screen (2uM): inhibition % (n=1)” value is given as -26.26%. Also, in assay [2], the “HepG2 toxicity primary screen (10uM): inhibition % (n=1)” value is listed as -5.93%.

For `Cc1cc(=O)n2nc(C3CCN(C(=O)c4ccccn4)CC3)cc2[nH]1` [DDD01057174], in assay [1], the “PbLuc primary screen (10uM): inhibition % (n=1)” value was found to be 7.55% and the “PbLuc primary screen (2uM): inhibition % (n=1)” value was -10.49%. The “HepG2 toxicity primary screen (10uM): inhibition % (n=1)” value in assay [2] is reported as -3.3635%.

With `CCC(CO)N(Cc1cccnc1)C(=O)c1ccc(C(F)(F)F)[nH]c1=O` (stereo not drawn) [DDD01253913], in assay [1], the “PbLuc primary screen (10uM): inhibition % (n=1)” value was -28.9% and the “PbLuc primary screen (2uM): inhibition % (n=1)” value stood at 20.89%. Moreover, the “HepG2 toxicity primary screen (10uM): inhibition % (n=1)” value in assay [2] is on record as -1.12%.

On to `CCc1c(C)nn2c(=O)cc(C3CCN(C(=O)c4cnn(C)c4)C3)[nH]c12` (stereo not drawn) [DDD01056908], for which, in assay [1], the “PbLuc primary screen (10uM): inhibition % (n=1)” value came out at 9.3875% and the “PbLuc primary screen (2uM): inhibition % (n=1)” value was -18.64%. Also, in assay [2], the “HepG2 toxicity primary screen (10uM): inhibition % (n=1)” value was determined as 4.85%.

Turning to `Clc1cccc(-c2cccc(N3CCC(NC4CCOCC4)CC3)c2)c1` [DDD01252000], in assay [1], the “PbLuc primary screen (10uM): inhibition % (n=1)” value is reported as 84% and the “PbLuc primary screen (2uM): inhibition % (n=1)” value is -46.68%. Also, the “HepG2 toxicity primary screen (10uM): inhibition % (n=1)” value in assay [2] was -4.24%.

On to `CCc1c(C)[nH]c2cc(C3CCN(Cc4cccnc4)C3)nn2c1=O` (stereo not drawn) [DDD01060570], for which, in assay [1], the “PbLuc primary screen (10uM): inhibition % (n=1)” value is on record as -33.4% and the “PbLuc primary screen (2uM): inhibition % (n=1)” value is 31.56%. In addition, the “HepG2 toxicity primary screen (10uM): inhibition % (n=1)” value in assay [2] is -25.4%.

`CCc1c(C)[nH]c2cc(C3CCN(Cc4ccc(F)cc4)C3)nn2c1=O` (stereo not drawn) [DDD01060568]: in assay [1], the “PbLuc primary screen (10uM): inhibition % (n=1)” value is 66.5% and the “PbLuc primary screen (2uM): inhibition % (n=1)” value was 40.31%. Besides, the “HepG2 toxicity primary screen (10uM): inhibition % (n=1)” value in assay [2] is recorded as -18.6%.

`COc1cccc(C2=NN=CC2=C2NC(CN3CCCC3)=NO2)c1` [DDD01247208]: in assay [1], the “PbLuc primary screen (10uM): inhibition % (n=1)” value came out at 34% and the “PbLuc primary screen (2uM): inhibition % (n=1)” value turned out to be 45.82%. In addition, the “HepG2 toxicity primary screen (10uM): inhibition % (n=1)” value in assay [2] is given as -23.2%.

As for `CC(=O)N1CCCN(C(=O)CCOc2ccc(C(C)C)cc2)CC1` [DDD01298039], in assay [1], the “PbLuc primary screen (10uM): inhibition % (n=1)” value is 52.5% and the “PbLuc primary screen (2uM): inhibition % (n=1)” value is on record as 36.9515%. Besides, in assay [2], the “HepG2 toxicity primary screen (10uM): inhibition % (n=1)” value is listed as -13%.

As to `COc1cc2c(cc1-c1nc3c[nH]n(C)c-3n1)OCO2` [DDD01248770], in assay [1], the “PbLuc primary screen (10uM): inhibition % (n=1)” value is reported as 28.7% and the “PbLuc primary screen (2uM): inhibition % (n=1)” value was 21.97%. In assay [2], the “HepG2 toxicity primary screen (10uM): inhibition % (n=1)” value is -8.9%.

As for `COc1cccc(F)c1-c1nc2c(C3CC3)[nH]n(C)c-2n1` [DDD01246655], in assay [1], the “PbLuc primary screen (10uM): inhibition % (n=1)” value is recorded as -18.5% and the “PbLuc primary screen (2uM): inhibition % (n=1)” value is 21.14%. The “HepG2 toxicity primary screen (10uM): inhibition % (n=1)” value in assay [2] is listed as 0.271%.

On to `Cn1cc(C(=O)N2CCCC(c3cc(=O)n(C)[nH]3)C2)cn1` (stereo not drawn) [DDD01060486], for which, in assay [1], the “PbLuc primary screen (10uM): inhibition % (n=1)” value was found to be 19.6% and the “PbLuc primary screen (2uM): inhibition % (n=1)” value is recorded as 27.39%. The “HepG2 toxicity primary screen (10uM): inhibition % (n=1)” value in assay [2] is on record as -21.6%.

(Values after publication PMC7155171, “Probing the Open Global Health Chemical Diversity Library for Multistage-Active Starting Points for Next-Generation Antimalarials” (ACS Infectious Diseases, 2020).)
